Drawing on PubChem BioAssay (Tox21), this text covers Potency and max response for 7 compounds.

The nature of experiment [1]: qHTS RealTime-Glo MT Cell Viability Assay in HepG2 cells - 40 hour (AID 1224870). Further: nearly all actives have a fitted effect of over 50% in size. Further: potency means the concentration at half of the fitted maximal effect. The gist of the method: (§1)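 Real-time viability: cells seeded at 600 per well together with NanoLuc and cell-permeant prosubstrate, compounds added after 5 h incubation. Luminescence tracked at 0, 8, 16, 24, 32 and 40 h of exposure.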
Background: In qHTS, concentration-response curves come from the screen itself.

Experiment [2] in a line: A CellTox Green Cytotoxicity Assay to monitor cytotoxicity in HEK293 cells - 40 hour (AID 1224871). Further: nearly all actives have a fitted effect of over 45% in size. Further: potency means the concentration at half of the fitted maximal effect. The gist of the method:
(§2)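 Homogeneous no-lysis format: HEK293 cell suspension mixed with CellTox Green reagent, seeded, incubated 5 h at 37 C/5% CO2, then dosed by pintool with compound in DMSO.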

Experiment [3] can be described thus: qHTS RealTime-Glo MT Cell Viability Assay in HEK293 cells - 16 hour (AID 1224872). Further: nearly all actives have a fitted effect of over 50% in size. Further: potency means the concentration at half of the fitted maximal effect. The gist of the method:
(§3)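 HEK293 cells were seeded at 600 cells/well together with NanoLuc luciferase and cell-permeant prosubstrate, preincubated 5 h at 37 C/5% CO2, then given compound in DMSO by pintool. Luminescence from viable-cell prosubstrate reduction was read repeatedly over 40 h.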

The nature of experiment [4]: qHTS RealTime-Glo MT Cell Viability Assay in HepG2 cells - 8 hour (AID 1224873). Further: nearly all actives have a fitted effect of over 55% in size. Further: potency means the concentration at half of the fitted maximal effect. The gist of the method:
as §1

The nature of experiment [5]: qHTS RealTime-Glo MT Cell Viability Assay in HEK293 cells - 40 hour (AID 1224874). Further: nearly all actives have a fitted effect of over 50% in size. Further: potency means the concentration at half of the fitted maximal effect. The note with it: RealTime-Glo luminescence; max response: hits give low values. The gist of the method:
(§4)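 Measured as luminescence from the same continuously cultured HEK293 wells at successive time points (0, 8, 16, 24, 32, 40 h) after compound addition. Reagent present from seeding; dosing at 5 h; incubation 37 C.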

The nature of experiment [6]: A CellTox Green Cytotoxicity Assay to monitor cytotoxicity in HEK293 cells - 24 hour (AID 1224875). Further: nearly all actives have a fitted effect of over 45% in size. Further: potency means the concentration at half of the fitted maximal effect. The gist of the method:
as §2

A short description of experiment [7]: A CellTox Green Cytotoxicity Assay to monitor cytotoxicity in HepG2 cells - 16 hour (AID 1224876). Further: nearly all actives have a fitted effect of over 45% in size. Further: potency means the concentration at half of the fitted maximal effect. The gist of the method: (§5)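 Fluorescent DNA-binding dye, 600 HepG2 cells/well, 5 h preincubation then compound in DMSO; same plates read at 0–40 h, 37 C.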
The nature of experiment [8]: qHTS RealTime-Glo MT Cell Viability Assay in HepG2 cells - 32 hour (AID 1224877). Further: nearly all actives have a fitted effect of over 55% in size. Further: potency means the concentration at half of the fitted maximal effect. The gist of the method: (§6)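 HepG2 cells were seeded at 600 cells/well together with NanoLuc luciferase and a cell-permeant prosubstrate, preincubated 5 h at 37 C/5% CO2, then pin-dosed with compounds in DMSO. Nonlytic luminescence from viable cells was read at each time point.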
The nature of experiment [9]: A CellTox Green Cytotoxicity Assay to monitor cytotoxicity in HepG2 cells - 40 hour (AID 1224879). Further: nearly all actives have a fitted effect of over 40% in size. Further: potency means the concentration at half of the fitted maximal effect. The gist of the method: as §5
Experiment [10] can be described thus: qHTS RealTime-Glo MT Cell Viability Assay in HEK293 cells - 0 hour (AID 1224880). Further: nearly all actives have a fitted effect of over 45% in size. Further: potency means the concentration at half of the fitted maximal effect. The gist of the method:
as §4

Experiment [11] is described as follows: A CellTox Green Cytotoxicity Assay to monitor cytotoxicity in HEK293 cells - 32 hour (AID 1224881). Further: nearly all actives have a fitted effect of over 40% in size. Further: potency means the concentration at half of the fitted maximal effect. The gist of the method:
as §2

The nature of experiment [12]: A CellTox Green Cytotoxicity Assay to monitor cytotoxicity in HepG2 cells - 0 hour (AID 1224882). Further: nearly all actives have a fitted effect of over 35% in size. The gist of the method:
as §5

The nature of experiment [13]: A CellTox Green Cytotoxicity Assay to monitor cytotoxicity in HepG2 cells - 32 hour (AID 1224883). Further: nearly all actives have a fitted effect of over 50% in size. Further: potency means the concentration at half of the fitted maximal effect. The gist of the method: as §5
Experiment [14] is described as follows: A CellTox Green Cytotoxicity Assay to monitor cytotoxicity in HEK293 cells - 8 hour (AID 1224884). Further: nearly all actives have a fitted effect of over 35% in size. Further: potency means the concentration at half of the fitted maximal effect. The gist of the method: as §2
The nature of experiment [15]: qHTS RealTime-Glo MT Cell Viability Assay in HepG2 cells - 16 hour (AID 1224885). Further: nearly all actives have a fitted effect of over 50% in size. Further: potency means the concentration at half of the fitted maximal effect. The gist of the method: as §6
Experiment [16] can be described thus: qHTS RealTime-Glo MT Cell Viability Assay in HEK293 cells - 24 hour (AID 1224886). Further: nearly all actives have a fitted effect of over 50% in size. Further: potency means the concentration at half of the fitted maximal effect. The gist of the method: as §3
The nature of experiment [17]: qHTS RealTime-Glo MT Cell Viability Assay in HEK293 cells - 8 hour (AID 1224887). Further: nearly all actives have a fitted effect of over 50% in size. Further: potency means the concentration at half of the fitted maximal effect. The gist of the method:
as §4

A short description of experiment [18]: A CellTox Green Cytotoxicity Assay to monitor cytotoxicity in HEK293 cells - 16 hour (AID 1224888). Further: nearly all actives have a fitted effect of over 35% in size. Further: potency means the concentration at half of the fitted maximal effect. The gist of the method: as §2
Experiment [19] can be described thus: qHTS RealTime-Glo MT Cell Viability Assay in HepG2 cells - 0 hour (AID 1224889). Further: nearly all actives have a fitted effect of over 50% in size. The gist of the method:
as §6

A short description of experiment [20]: A CellTox Green Cytotoxicity Assay to monitor cytotoxicity in HepG2 cells - 24 hour (AID 1224878). Further: nearly all actives have a fitted effect of over 45% in size. The gist of the method: as §5

Values without a mark were called inactive. Results filed as inconclusive are left out. The source made the active and inactive calls. The call rests on the fitted dose curve; in most records, active means well fitted curve in the direction sought with a large enough effect in the repeat runs; inconclusive means weak or mixed curves; inactive means no such curve, though single readings can be large; an effect the other way counts as inactive or inconclusive.
On the % scale 0 is the no-effect control and ±100 the full control effect.

As to `O=C(O)C[C@H](NC(=O)OCc1ccccc1)C(=O)O`, the Potency result in [1], in experiment [2], in [3], in [4], in [6] and in experiment [7] was “inactive” in each case. Also, the Potency entry in [8], in experiment [9], in experiment [10], in [11], in experiment [12] and in [13] was “inactive” throughout. In addition, the Potency entry in experiment [14], in experiment [15], in experiment [16], in experiment [17], in experiment [18] and in [19] was “inactive” in each case. Moreover, the max response in [5] was -0.276%.
On to `CCCCCCCCCCCCCCN(CCO)CCO`, for which the Potency was 17.4 µM (active) in experiment [1]; 38.9 µM (active) in [2]; 49 µM (active) in [3]; 54.9 µM (active) in experiment [4]; 19.5 µM (active) in [5]; 43.6 µM (active) in experiment [6]. In addition, the Potency in experiment [7] is 49 µM (active); in experiment [8], 19.5 µM (active); in [9], 13.8 µM (active); in [11], 38.9 µM (active); in experiment [13] it was 19.5 µM (active); in [14] it was 54.9 µM (active). For the same compound, the Potency was 43.6 µM (active) in experiment [15], 21.9 µM (active) in experiment [16] and 54.9 µM (active) in experiment [18]. For the same compound, the Potency result in experiment [12] and in experiment [19] was “inactive” throughout.
As for `CC1=C(Br)C(=O)C(Br)=C/C1=C(/c1ccccc1S(=O)(=O)O)c1cc(Br)c(O)c(Br)c1C`, the Potency result in experiment [1], in [2], in [3], in [4], in experiment [6] and in experiment [7] was “inactive” each time. The Potency entry in experiment [8], in experiment [20], in experiment [12], in [13], in [14] and in [15] was “inactive” throughout. For the same compound, the Potency result in experiment [16], in experiment [17] and in experiment [18] was “inactive” in each case. Further, the max response in experiment [5] was 1.66%. For the same compound, the Potency in experiment [10] was 33.3 µM (active).
Consider `CCC(C)(C)OC`, for which the Potency entry in experiment [1], in experiment [2], in [3], in experiment [4], in experiment [6] and in experiment [7] was “inactive” in each case. Besides, the Potency result in experiment [8], in [9], in experiment [10], in experiment [11], in [12] and in [13] was “inactive” in each case. Further, the Potency entry in experiment [14], in [15], in [16], in [17], in experiment [18] and in experiment [19] was “inactive” throughout. Moreover, in experiment [5], the max response is 7.38%.
Turning to `CCOC(=O)c1ccc(OCCN2C[C@H](O)[C@@H](O)[C@H](O)[C@H]2CO)cc1`, the Potency result in experiment [1], in [2], in experiment [3], in experiment [4], in experiment [6] and in experiment [7] was “inactive” throughout. For the same compound, the Potency result in [8], in [10], in [11], in experiment [12], in experiment [13] and in experiment [14] was “inactive” in each case. In addition, the Potency result in experiment [15], in experiment [16], in experiment [17], in experiment [18] and in experiment [19] was “inactive” in each case. For the same compound, the max response in [5] was 1.01%.
With `C[C@@H](O)[C@H]1C(=O)N2C(C(=O)O)=C([C@H]3CCCO3)S[C@H]12`, the Potency entry in [1], in [2], in [3], in experiment [4], in experiment [6] and in experiment [7] was “inactive” in each case. Further, the Potency result in experiment [8], in experiment [20], in experiment [9], in [10], in experiment [12] and in [13] was “inactive” throughout. Besides, the Potency result in experiment [14], in [15], in experiment [16], in experiment [17], in experiment [18] and in experiment [19] was “inactive” each time. The max response in experiment [5] was 5.96%.
`O=C(CCCN1CC=C(n2c(=O)[nH]c3ccccc32)CC1)c1ccc(F)cc1`: the Potency entry in experiment [1], in experiment [2], in experiment [4], in [6], in [7] and in [8] was “inactive” throughout. The Potency result in experiment [9], in experiment [10], in experiment [11], in experiment [12], in [13] and in experiment [14] was “inactive” each time. For the same compound, the Potency result in experiment [15] and in experiment [18] was “inactive” throughout. Besides, the Potency is 9.52 µM (active) in experiment [3], 9.52 µM (active) in experiment [5], 10.7 µM (active) in [16] and 16.9 µM (active) in experiment [17].
